Data reported in PubChem BioAssay (NCI).
This is part of a sample that, as a whole, favours compounds with a hit. Of some 83,000 tested, about 20% had one in any assay.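 Single-dose data. Exposure time 48 hours. Values below 10 considered active.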 The source made the active and inactive calls.

Experiments:
Assay in all cases: NCI-60 one-dose screen, 48 h (100 = growth as untreated, 0 = no growth, -100 = all killed)
Conditions in all cases: 10 µM unless noted
SK-MEL-2 melanoma = test system: SK-MEL-2 melanoma
EKVX NSCLC = test system: EKVX NSCLC
SN12C renal = test system: SN12C renal
UO-31 renal = test system: UO-31 renal
TK-10 renal = test system: TK-10 renal
ACHN renal = test system: ACHN renal
CAKI-1 renal = test system: CAKI-1 renal
A498 renal = test system: A498 renal
CCRF-CEM leukemia = test system: CCRF-CEM leukemia
MOLT-4 leukemia = test system: MOLT-4 leukemia
SR leukemia = test system: SR leukemia
RPMI-8226 leukemia = test system: RPMI-8226 leukemia
OVCAR-8 ovarian = test system: OVCAR-8 ovarian
OVCAR-5 ovarian = test system: OVCAR-5 ovarian
OVCAR-4 ovarian = test system: OVCAR-4 ovarian
SK-OV-3 ovarian = test system: SK-OV-3 ovarian
IGROV1 ovarian = test system: IGROV1 ovarian
OVCAR-3 ovarian = test system: OVCAR-3 ovarian
HS 578T breast = test system: HS 578T breast
NCI/ADR-RES ovarian = test system: NCI/ADR-RES ovarian

Measured: growth

O=C(N/N=C/c1ccc(F)cc1)c1ccccc1Nc1cccc(C(F)(F)F)c1
inactive: SK-MEL-2 melanoma 114% | EKVX NSCLC 102% | SN12C renal 102% | UO-31 renal 94.1% | TK-10 renal 130% | ACHN renal 102% | CAKI-1 renal 112% | A498 renal 70.8% | SR leukemia 24% | RPMI-8226 leukemia 93.1% | OVCAR-8 ovarian 89.5% | OVCAR-5 ovarian 104% | OVCAR-4 ovarian 84.4% | SK-OV-3 ovarian 94.6% | IGROV1 ovarian 103% | OVCAR-3 ovarian 81.3% | HS 578T breast 112%
active: CCRF-CEM leukemia 6.32% | MOLT-4 leukemia 7.44%

Cc1[nH]n(C(=O)c2ccncc2)c(=O)c1N=Nc1ccc(F)c(Cl)c1
inactive: SK-MEL-2 melanoma 114% | EKVX NSCLC 87.8% | SN12C renal 102% | UO-31 renal 86.7% | TK-10 renal 134% | ACHN renal 110% | CAKI-1 renal 63.4% | A498 renal 102% | CCRF-CEM leukemia 19.7% | MOLT-4 leukemia 11.6% | SR leukemia 76.1% | RPMI-8226 leukemia 87.6% | OVCAR-8 ovarian 103% | OVCAR-5 ovarian 114% | OVCAR-4 ovarian 112% | SK-OV-3 ovarian 103% | IGROV1 ovarian 95.3% | OVCAR-3 ovarian 98.3% | HS 578T breast 89.1%

O=C(CN1CCOCC1)Nc1ccc2ncnc(Nc3ccc(Oc4cccc(C(F)(F)F)c4)c(Cl)c3)c2c1
inactive: SK-MEL-2 melanoma 75.9% | EKVX NSCLC 22% | SN12C renal 38.4% | UO-31 renal 22.5% | TK-10 renal 38.4% | ACHN renal 19% | CAKI-1 renal 33.8% | A498 renal 10.1% | CCRF-CEM leukemia 58.4% | MOLT-4 leukemia 37.5% | SR leukemia 61.5% | RPMI-8226 leukemia 51.5% | OVCAR-8 ovarian 49.8% | OVCAR-5 ovarian 64.3% | OVCAR-4 ovarian 55% | SK-OV-3 ovarian 16% | OVCAR-3 ovarian 33.8% | HS 578T breast 70.8% | NCI/ADR-RES ovarian 42.3%
active: IGROV1 ovarian 9.01%

C/C(=C(/c1ccccc1)c1ccc(OCC(O)CNCCN2CCOCC2)cc1)c1ccccc1 (centres undefined)
inactive: SK-MEL-2 melanoma 94.9% | EKVX NSCLC 82.8% | SN12C renal 76.1% | UO-31 renal 69.2% | TK-10 renal 73.5% | ACHN renal 81.4% | CAKI-1 renal 67.9% | A498 renal 79.9% | CCRF-CEM leukemia 56.5% | MOLT-4 leukemia 41% | RPMI-8226 leukemia 20.4% | OVCAR-8 ovarian 78.2% | OVCAR-5 ovarian 76.2% | OVCAR-4 ovarian 70.3% | SK-OV-3 ovarian 95.4% | IGROV1 ovarian 63.3% | OVCAR-3 ovarian 77.9% | HS 578T breast 70.5% | NCI/ADR-RES ovarian 80.2%
active: SR leukemia 0.691%

FC(F)(F)Oc1cccc(-c2cc(NCCCCCCNc3cc(-c4cccc(OC(F)(F)F)c4)nc4ccc(N5CCCC5)cc34)c3cc(N4CCCC4)ccc3n2)c1
active: SK-MEL-2 melanoma 2.93% | EKVX NSCLC -54.4% | SN12C renal -81.4% | TK-10 renal -89.7% | ACHN renal -15.6% | CAKI-1 renal 5.91% | CCRF-CEM leukemia -32.1% | MOLT-4 leukemia -35.6% | SR leukemia -40.7% | RPMI-8226 leukemia -34.3% | OVCAR-8 ovarian -50.2% | OVCAR-5 ovarian -29.4% | OVCAR-4 ovarian -72.7% | IGROV1 ovarian -64% | OVCAR-3 ovarian -95.9% | HS 578T breast -4.44%
inactive: UO-31 renal 35% | A498 renal 21.8% | SK-OV-3 ovarian 89.8% | NCI/ADR-RES ovarian 21.6%

Cc1ccc(C(c2c(O)c3cc(Br)ccc3[nH]c2=O)c2c(O)c3cc(Br)ccc3[nH]c2=O)cc1
inactive: SK-MEL-2 melanoma 90.2% | EKVX NSCLC 71.2% | SN12C renal 94.5% | UO-31 renal 59.5% | TK-10 renal 106% | ACHN renal 73.5% | CAKI-1 renal 76.5% | A498 renal 79.6% | CCRF-CEM leukemia 80.3% | MOLT-4 leukemia 66.6% | SR leukemia 97.3% | RPMI-8226 leukemia 73.2% | OVCAR-8 ovarian 96% | OVCAR-5 ovarian 104% | OVCAR-4 ovarian 81.7% | SK-OV-3 ovarian 86.1% | IGROV1 ovarian 89.6% | OVCAR-3 ovarian 86.7% | HS 578T breast 82.4% | NCI/ADR-RES ovarian 101%

c1ccc(N2N=C(c3cccc(Nc4ccncc4)c3)CC2c2ccc3c(c2)OCO3)cc1 (centres undefined)
inactive: SK-MEL-2 melanoma 39% | EKVX NSCLC 45.8% | SN12C renal 40.8% | UO-31 renal 30.6% | TK-10 renal 63.1% | ACHN renal 28.7% | CAKI-1 renal 25.7% | A498 renal 46.1% | OVCAR-8 ovarian 21.7% | OVCAR-5 ovarian 43.7% | OVCAR-4 ovarian 33.6% | SK-OV-3 ovarian 22.1% | IGROV1 ovarian 16% | HS 578T breast 23.8%
active: CCRF-CEM leukemia 1.64% | MOLT-4 leukemia 7.98% | SR leukemia 4.46% | RPMI-8226 leukemia 2.64% | OVCAR-3 ovarian 7.28% | NCI/ADR-RES ovarian -1.79%

CC1(C)CN(c2cnc(C(=O)Nc3cc(F)cc4cccnc34)cn2)CCN1
active: SR leukemia 7.28%
inactive: SK-MEL-2 melanoma 99.8% | EKVX NSCLC 73% | SN12C renal 72.1% | UO-31 renal 40.9% | TK-10 renal 79.3% | ACHN renal 31.3% | CAKI-1 renal 62.4% | A498 renal 74.3% | CCRF-CEM leukemia 44.5% | MOLT-4 leukemia 38.5% | RPMI-8226 leukemia 75.6% | OVCAR-8 ovarian 96.5% | OVCAR-5 ovarian 86.1% | OVCAR-4 ovarian 15% | SK-OV-3 ovarian 79.5% | IGROV1 ovarian 36.2% | OVCAR-3 ovarian 10.6% | HS 578T breast 71.6%

CCN(CC)CCCC(C)Nc1c2c(nc3ccc(OC)cc13)CCCC2 (centres undefined)
inactive: SK-MEL-2 melanoma 128% | EKVX NSCLC 91.2% | SN12C renal 84.4% | UO-31 renal 76.6% | TK-10 renal 111% | ACHN renal 96.4% | CAKI-1 renal 93.7% | A498 renal 73.5% | CCRF-CEM leukemia 95.5% | MOLT-4 leukemia 94.7% | SR leukemia 93.6% | RPMI-8226 leukemia 100% | OVCAR-8 ovarian 105% | OVCAR-5 ovarian 90.2% | OVCAR-4 ovarian 103% | SK-OV-3 ovarian 119% | IGROV1 ovarian 98.1% | OVCAR-3 ovarian 102% | HS 578T breast 93.5% | NCI/ADR-RES ovarian 96.8%

CC(C)Sc1nc(NN)c(C#N)c(-c2ccccc2)n1
inactive: SK-MEL-2 melanoma 109% | EKVX NSCLC 94.1% | SN12C renal 98.8% | UO-31 renal 75.9% | TK-10 renal 107% | ACHN renal 93% | CAKI-1 renal 93.6% | A498 renal 92.8% | CCRF-CEM leukemia 94.3% | MOLT-4 leukemia 97.4% | SR leukemia 109% | RPMI-8226 leukemia 100% | OVCAR-8 ovarian 96.6% | OVCAR-5 ovarian 92.8% | OVCAR-4 ovarian 94.5% | SK-OV-3 ovarian 108% | IGROV1 ovarian 86.3% | OVCAR-3 ovarian 100% | HS 578T breast 93.6%

CN1CCN(c2cc(F)c(NC3=C(Cl)C(=O)c4ncccc4C3=O)c(F)c2)CC1
active: SK-MEL-2 melanoma -49.6% | EKVX NSCLC -82.7% | SN12C renal -97.5% | UO-31 renal -100% | TK-10 renal 8.46% | ACHN renal -93.1% | CAKI-1 renal -85.6% | CCRF-CEM leukemia -18.2% | MOLT-4 leukemia -22.7% | SR leukemia -0.813% | RPMI-8226 leukemia -20.7% | OVCAR-8 ovarian 1.95% | OVCAR-5 ovarian -59.8% | OVCAR-4 ovarian -99.2% | IGROV1 ovarian -90.4% | OVCAR-3 ovarian -98.2% | HS 578T breast -16.5%
inactive: A498 renal 80.1% | SK-OV-3 ovarian 82.7%

Fc1ccc(C2CC(c3cccc(Nc4ccncc4)c3)=NN2c2ccc(Cl)cc2)cc1 (centres undefined)
active: SR leukemia 4.4%
inactive: SK-MEL-2 melanoma 101% | EKVX NSCLC 84.7% | SN12C renal 68.5% | UO-31 renal 52.9% | TK-10 renal 84.6% | ACHN renal 75.6% | CAKI-1 renal 43.6% | A498 renal 78% | CCRF-CEM leukemia 42.6% | MOLT-4 leukemia 24% | RPMI-8226 leukemia 28% | OVCAR-8 ovarian 22.6% | OVCAR-5 ovarian 88.8% | OVCAR-4 ovarian 60.7% | SK-OV-3 ovarian 80.9% | IGROV1 ovarian 44.3% | OVCAR-3 ovarian 67.8% | HS 578T breast 79.9% | NCI/ADR-RES ovarian 66.8%

O=C(NCCc1ccccn1)OCc1nc2nc(Cl)nc(N3CCOCC3)c2[nH]1
active: SK-MEL-2 melanoma -16% | TK-10 renal -29.4% | ACHN renal -94.9% | CAKI-1 renal 7.47% | A498 renal -9.02% | CCRF-CEM leukemia 0.909% | MOLT-4 leukemia 4.05% | SR leukemia -23.3% | RPMI-8226 leukemia -23.8% | OVCAR-8 ovarian -0.399% | OVCAR-3 ovarian -79.5%
inactive: EKVX NSCLC 72.4% | SN12C renal 28.6% | UO-31 renal 31.8% | OVCAR-5 ovarian 69.9% | OVCAR-4 ovarian 28.6% | SK-OV-3 ovarian 30.1% | IGROV1 ovarian 23.9% | HS 578T breast 16.5% | NCI/ADR-RES ovarian 16.6%

C[C@]12CCc3nc(Nc4cccc(O)c4)sc3C1=CC[C@@H]1[C@@H]2CC[C@]2(C)/C(=N\NC(N)=S)CC[C@@H]12
active: UO-31 renal -37.1% | ACHN renal -54.1% | CCRF-CEM leukemia 1.64% | MOLT-4 leukemia 5.41% | SR leukemia 8.77% | RPMI-8226 leukemia -22.2% | IGROV1 ovarian -35.5% | OVCAR-3 ovarian -54% | HS 578T breast -0.0546%
inactive: SK-MEL-2 melanoma 40.8% | EKVX NSCLC 65.9% | SN12C renal 30.7% | TK-10 renal 20.1% | CAKI-1 renal 36.4% | A498 renal 97.5% | OVCAR-8 ovarian 30.5% | OVCAR-5 ovarian 58.8% | OVCAR-4 ovarian 39% | SK-OV-3 ovarian 29.9% | NCI/ADR-RES ovarian 47.8%

COc1ccc(NC(=O)c2sc3nc(C)c(C(O)c4ccc(OC)cc4)cc3c2N)cc1 (centres undefined)
active: SR leukemia 4.21%
inactive: SK-MEL-2 melanoma 45.6% | EKVX NSCLC 47.9% | SN12C renal 33% | UO-31 renal 20.6% | TK-10 renal 60.7% | ACHN renal 36.3% | CAKI-1 renal 30.4% | A498 renal 12.6% | CCRF-CEM leukemia 21.7% | MOLT-4 leukemia 15.8% | RPMI-8226 leukemia 39.8% | OVCAR-8 ovarian 20.4% | OVCAR-5 ovarian 50.6% | OVCAR-4 ovarian 50.4% | SK-OV-3 ovarian 38.5% | IGROV1 ovarian 29.1% | OVCAR-3 ovarian 16.7% | HS 578T breast 20.1%
